Measurements reported in PubChem BioAssay (NCATS).
Results filed as inconclusive are left out. Calls of active or inactive are those of the source. Calls follow the shape of the dose curve; as a rule, active = well fitted curve in the direction sought with a large enough effect; inconclusive = small, poorly fitted or top-dose-only effect, or another doubt; inactive = no such curve, though single readings can be large; an effect the other way counts as inactive or inconclusive.

Key:
[1] = Cellular Toxicity (caspase-3) Hek293 (AID 664);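 also: cells exposed to compound for 16 h at 37 °C before readout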
Outline: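 Luminescent Caspase-Glo 3/7 readout (aminoluciferin release) in HEK293 cells after 16 h compound treatment, 37 °C. Normalization: DMSO = basal, 100 uM tamoxifen = 100% stimulation. Concentration-response fitted with standard Hill equation for AC50.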

[2] = Cellular Toxicity (caspase-3) N2a (AID 665);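 also: compound exposure lasted 16 h at 37 °C before readout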
Outline: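 Luminescent Caspase-Glo 3/7 readout in N2a mouse neuroblastoma cells after 16 h compound exposure at 37 °C. Signal scaled to DMSO (basal) and 10 uM staurosporine (100%). Concentration-response fitted with Hill equation for AC50.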

[3] = Cellular Toxicity (caspase-3) NIH 3T3 (AID 666)
Outline: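 NIH 3T3, 1000 cells/well, 5 hr settle then 16 hr compound at 37°C; Caspase-Glo 3/7, 20 min RT, luminescence. DMSO = basal, 100 uM tamoxifen = 100%. Hill-equation AC50, qHTS.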

[4] = Cellular Toxicity (caspase-3) Renal Proximal Tubule (AID 667);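 also: cells exposed to compound for 16 hours at 37 °C before detection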
Outline: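 Caspase 3/7 activation measured by luminescent aminoluciferin release in primary rat proximal tubule cells after 16 hr compound exposure at 37 °C. AC50 from Hill-fitted concentration-response, scaled between DMSO and 10 uM staurosporine.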

[5] = target: Cytochrome P450 3A4 (Homo sapiens) (UniProt P08684); assay: qHTS Assay for Inhibitors and Substrates of Cytochrome P450 3A4 (AID 884); also: potency is read from the fitted curve at half-maximal effect; nearly all actives have a fitted effect of over 50% in size
Cytochrome P450 3A4 (Homo sapiens), sequence (P08684 whole entry, looked up): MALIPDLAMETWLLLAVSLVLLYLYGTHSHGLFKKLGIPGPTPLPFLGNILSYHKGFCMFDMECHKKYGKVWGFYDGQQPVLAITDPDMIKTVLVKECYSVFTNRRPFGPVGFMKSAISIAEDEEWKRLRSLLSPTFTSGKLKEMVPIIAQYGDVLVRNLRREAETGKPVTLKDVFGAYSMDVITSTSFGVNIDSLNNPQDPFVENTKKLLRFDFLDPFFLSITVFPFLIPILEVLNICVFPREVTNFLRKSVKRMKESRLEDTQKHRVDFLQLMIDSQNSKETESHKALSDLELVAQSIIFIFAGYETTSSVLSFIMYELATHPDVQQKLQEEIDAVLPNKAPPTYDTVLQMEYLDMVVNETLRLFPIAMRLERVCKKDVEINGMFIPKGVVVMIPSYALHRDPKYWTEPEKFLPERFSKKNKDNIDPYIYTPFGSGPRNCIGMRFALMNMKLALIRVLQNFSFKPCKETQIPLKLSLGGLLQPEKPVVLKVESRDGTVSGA
Outline: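 Luminescent readout of luciferin produced by CYP3A4 (20 nM) dealkylation of Luciferin-PPXE, 25 uM (its KM). NADPH-driven reaction ran 60 min at RT after 10 min compound preincubation; data scaled to 57 uM ketoconazole as 100% inhibition.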

[6] = target: Cytochrome P450 3A4 (Homo sapiens) (UniProt P08684); assay: qHTS Assay for Activators of Cytochrome P450 3A4 (AID 885); also: nearly all actives have a fitted effect of over 65% in size
Outline: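 Activators are scored by enhanced luminescence from CYP3A4 conversion of luciferin-PPXE (25uM, equal to KM) to luciferin, after 60 min at RT with an NADPH-regenerating system.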

[7] = Cell Viability - LYMP2-001 (AID 921); also: series mostly up to about 92 µM; nearly all actives have a fitted effect of over 70% in size
Outline: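 Cellular ATP loss read by luciferase luminescence after 24 h compound exposure at 37 C in complete medium. LYMP2-001 lymphoblastoid cells, 2500/well; qHTS concentration-response data fitted with Hill equation for AC50.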

[8] = MultiTox-Fluor Cytotoxicity Assay - LYMP1-001 - Dead Cells (AID 946)
Outline: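 Seed 2500 LYMP1-001 cells/well, incubate 5 hr at 37 C; add compound, 16 hr at 37 C; add MultiTox-Fluor reagent, 60 min RT; read dead-cell fluorescence Ex/Em=485/520. Normalize to DMSO and 15 uM tetraoctylammonium bromide.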

[9] = MultiTox-Fluor Cytotoxicity Assay - LYMP1-001 - Live Cells (AID 947)
[10] = Cell Viability - LYMP1-002 - Assay at 16 hr (AID 948)
Outline: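 ATP luminescence (CellTiter-Glo) was measured after 16 hr compound exposure at 37 C of 2500 lymphoblastoid LYMP1-002 cells per well. Concentration-response curves were fitted with the Hill equation to give AC50.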

[11] = MultiTox-Fluor Cytotoxicity Assay - LYMP1-002 - Live Cells (AID 955);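 also: cells exposed to compound for 16 hours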
Outline: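 LYMP1-002 lymphoblastoid cells; 2500 cells/well; 16 hr compound exposure, 37 C; MultiTox-Fluor reagent 60 min RT; live-cell fluorescence Ex/Em=405/510; qHTS concentration-response, Hill-equation AC50; tetraoctylammonium bromide positive control.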

[12] = MultiTox-Fluor Cytotoxicity Assay - LYMP1-002 - Dead Cells (AID 960); also: nearly all actives have a fitted effect of over 60% in size
Outline: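 Readout: fluorescence at 485/520 from cell-impermeant bis-AAF-R110 cleaved by proteases leaking from damaged cells. LYMP1-002 lymphoblastoid line, 16 hr compound treatment at 37 C, concentration-response in qHTS format; Hill-equation AC50 values.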

[13] = MultiTox-Fluor Cytotoxicity Assay - LYMP1-003 - Dead Cells (AID 961); also: nearly all actives have a fitted effect of over 70% in size
Outline: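 LYMP1-003 lymphoblastoid, 2500 cells/well, 5 hr settle then 16 hr cpd at 37 C; MultiTox-Fluor reagent 60 min RT; Ex/Em 485/520 dead-cell signal; norm. DMSO = 0%, 15 uM tetraoctylammonium bromide = 100%; Hill AC50.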

[14] = MultiTox-Fluor Cytotoxicity Assay - LYMP1-003 - Live Cells (AID 962);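 also: cells exposed to compound for 16 hours at 37 °C; cytotoxic hits lower the live-cell protease signal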
Outline: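 Readout: live-cell fluorescence (Ex/Em=405/510) from GF-AFC cleavage after 60 min MultiTox-Fluor reagent at room temperature. Lymphoblastoid LYMP1-003 cells, 16 hr compound treatment, 37 C. Concentration-response fitted to standard Hill equation for AC50.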

[15] = Cell Viability - LYMP1-003 - Assay at 24 hr (AID 963)
Outline: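 CellTiter-Glo luminescence (intracellular ATP) read after 24 hr, 37 C compound exposure of 2500 LYMP1-003 human lymphoblastoid cells/well in complete medium; qHTS concentration series; AC50 via standard Hill equation.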

[16] = Cell Viability - LYMP1-003 - Assay at 40 hr (AID 964); also: series mostly up to about 92 µM; nearly all actives have a fitted effect of over 60% in size
Outline: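 LYMP1-003 lymphoblastoid cells, 2500/well; 5 hr preincubation, 40 hr compound exposure, 37 C; CellTiter-Glo 30 min RT; luminescence; Hill-fit AC50. Positive control tetraoctylammonium bromide.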

[17] = Cell Viability - LYMP2-003 (AID 965);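 also: cells exposed to compounds for 24 h before reading; nearly all actives have a fitted effect of over 50% in size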
Outline: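 CellTiter-Glo luminescence quantified ATP loss after 24 h compound treatment of LYMP2-003 lymphoblastoid cells at 37 C. Titration series were fitted with the standard Hill equation to give AC50.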

[18] = Cell Viability - LYMP2-004 (AID 966); also: nearly all actives have a fitted effect of over 65% in size
Outline: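 Luminescent ATP read-out (CellTiter-Glo, 30 min RT) after 24 hr compound exposure at 37 C; 2500 lymphoblastoid cells/well, complete medium. Decrease in ATP = cytotoxicity; AC50 from standard Hill model.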

[19] = Cell Viability - LYMP2-005 (AID 967); also: series mostly up to about 92 µM
Outline: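 LYMP2-005 human lymphoblastoid cells (2500/well) were treated with compounds for 24 h at 37 C. Intracellular ATP was then measured by CellTiter-Glo luminescence after 30 min at room temperature. AC50 values came from Hill-equation fits of qHTS concentration-response data.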

[20] = Cell Viability - LYMP2-009 (AID 968); also: series mostly up to about 92 µM; nearly all actives have a fitted effect of over 55% in size
[21] = Cell Viability - LYMP2-011 (AID 969);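 also: cells exposed to compound for 24 hours; nearly all actives have a fitted effect of over 60% in size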
Outline: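 Luminescent ATP read-out (CellTiter-Glo, 30 min RT) after 24 hr compound exposure at 37 C in human lymphoblastoid cells, 2500 cells/well. Decreasing ATP indicates cytotoxicity; AC50 from standard Hill fit.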

[22] = Cell Viability - LYMP2-013 (AID 970); also: series mostly up to about 92 µM; nearly all actives have a fitted effect of over 55% in size
Outline: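 CellTiter-Glo luminescence (cellular ATP) read after 30 min at RT. Cells: human lymphoblastoid line, 2500/well, 24 hr compound exposure at 37 C. Tetraoctylammonium bromide positive control; AC50 via standard Hill fit of qHTS titrations.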

[23] = Cell Viability - LYMP2-015 (AID 971); also: nearly all actives have a fitted effect of over 55% in size
Outline: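 qHTS cytotoxicity: 2500 cells/well, 5 hr 37 C, compound 24 hr 37 C, CellTiter-Glo 30 min RT, luminescence. Loss of ATP = toxicity; AC50 via standard Hill fit.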

Measured: Potency

CC(C)(c1cc(Br)c(O)c(Br)c1)c1cc(Br)c(O)c(Br)c1
inactive: [1] | [2] | [3] | [4] | [6] | [7] | [8] | [9] | [10] | [11] | [12] | [13] | [14] | [15] | [16] | [17] | [18] | [19] | [20] | [21] | [22] | [23]
active: [5] 15.8 µM
